Assay [1] in a line: qHTS assay for small molecules that induce genotoxicity in human embryonic kidney cells expressing luciferase-tagged ATAD5 (AID 651632). Note: nearly all actives have a fitted effect of over 15% in size. An outline of the steps:
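Quantitative HTS in HEK293T expressing luciferase-tagged ATAD5, whose levels rise upon DNA damage. Exposure ran 16 hr at 37C and 5% CO2, with luminescence read 30 min after Amplite addition at room temperature.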
For orientation: Quantitative high-throughput screening tests each substance at several concentrations.

Assay [2] can be described thus: qHTS assay for small molecule agonists of the p53 signaling pathway - cell viability (AID 651633; calls by dose curve;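 note: p53RE-bla HCT reporter cells with a stable beta-lactamase p53 reporter; series mostly up to about 83 µM; nearly all actives have a fitted effect of over 30% in size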). The essentials: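 p53RE-bla cells were treated with compound for 16 hours at 37 C. Cytotoxicity was then measured as CellTiter-Glo luminescence after 30 min at room temperature.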
Assay [3] can be described thus: qHTS assay for small molecules that induce genotoxicity in human embryonic kidney cells expressing luciferase-tagged ATAD5 - cell viability (AID 651634; calls by dose curve; note: nearly all actives have a fitted effect of over 25% in size; note: potency is the fitted concentration of half-maximal effect). An outline of the steps: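 After 15.5 hr incubation with compound at 37C, 5% CO2, HEK293T ATAD5-luciferase cells received CellTiter-Fluor reagent; fluorescence intensity was quantified following 30 min at 37C.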

Assay [4] can be described thus: qHTS assay for small molecule disruptors of the mitochondrial membrane potential - cell viability (AID 720634; calls by dose curve;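 note: human HepG2 liver cancer cells; series mostly up to about 83 µM; nearly all actives have a fitted effect of over 20% in size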). An outline of the steps:
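ATP-based luminescent viability readout (CellTiter-Glo, 30 min, room temperature) in HepG2 cells multiplexed with the m-MPI membrane potential dye; compound exposure lasted 1 hr at 37 C.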

Assay [5] is described as follows: qHTS assay to test for compound auto fluorescence at 535 nm (green) in HepG2 cells (AID 720675).
Assay [6] can be described thus: qHTS assay to test for compound auto fluorescence at 460 nm (blue) in HEK293 cells (AID 720678). An outline of the steps:
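HEK293 cells (2,000 per well, medium with 10% dialyzed FBS) attached for 4-5 hr at 37C, then received compound and stood overnight at 37C, 5% CO2. Blue fluorescence was read at Ex/Em 405/460 nm and expressed relative to triamterene.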

Assay [7] is described as follows: qHTS assay to test for compound auto fluorescence at 535 nm (green) in HEK293 cells (AID 720680).
A short description of assay [8]: qHTS assay to test for compound auto fluorescence at 460 nm (blue) in HEK293 cell free culture (AID 720681). The essentials: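 Compounds were added to cell-free DMEM with 10% FBS and fluorescence read directly. The blue channel used 405 nm excitation and 460 nm emission, with triamterene as the reference fluorophore.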
The nature of assay [9]: qHTS assay to test for compound auto fluorescence at 590 nm (red) in HEK293 cell free culture (AID 720683). An outline of the steps:
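Cell-free wells of DMEM with 10% FBS received compound, and intrinsic fluorescence was read at excitation/emission 540/590 nm. Values expressed as equivalence to Rose Bengal sodium.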

Assay [10] can be described thus: qHTS assay to test for compound auto fluorescence at 590 nm (red) in HepG2 cell free culture (AID 720684). An outline of the steps:
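Auto fluorescence equivalency versus Rose Bengal sodium, red channel Ex/Em 540/590 nm; compounds in cell-free MEM/10% FBS; DMSO vehicle control.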

A short description of assay [11]: qHTS assay to test for compound auto fluorescence at 460 nm (blue) in HepG2 cell free culture (AID 720685). The essentials: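 Cell-free plates of MEM plus 10% FBS received 23 nL compound or DMSO vehicle; blue-channel (405/460 nm) intensity scored against triamterene as reference fluorophore.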
Assay [12] in a line: qHTS assay to test for compound auto fluorescence at 535 nm (green) in HepG2 cell free culture (AID 720686).
The nature of assay [13]: qHTS assay to test for compound auto fluorescence at 460 nm (blue) in HepG2 cells (AID 720687). The essentials:
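HepG2 cells in MEM with 10% FBS, attached overnight at 37 C, were exposed to compound or DMSO for 1 hr at 37 C, 5% CO2. Blue fluorescence was read at 405/460 nm, with triamterene as reference fluorophore.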

The target of assay [14] is Glucocorticoid receptor (Homo sapiens) (UniProt P04150). Kind of assay: qHTS assay to identify small molecule agonists of the glucocorticoid receptor (GR) signaling pathway (AID 720691; active = well fitted activation curve with a large enough effect in the signal ratio in the repeat runs, not every such curve was filed as active; the % refers to the signal ratio). An outline of the steps: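 Cells: GR-bla HeLa, endogenous GR with stably integrated GRE-beta-lactamase reporter. Treatment 18 h, 37 C, compounds delivered in DMSO. Detection via LiveBLAzer B/G FRET substrate, 2 h RT, fluorescence intensity.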
Glucocorticoid receptor (Homo sapiens), sequence (P04150 whole entry, looked up): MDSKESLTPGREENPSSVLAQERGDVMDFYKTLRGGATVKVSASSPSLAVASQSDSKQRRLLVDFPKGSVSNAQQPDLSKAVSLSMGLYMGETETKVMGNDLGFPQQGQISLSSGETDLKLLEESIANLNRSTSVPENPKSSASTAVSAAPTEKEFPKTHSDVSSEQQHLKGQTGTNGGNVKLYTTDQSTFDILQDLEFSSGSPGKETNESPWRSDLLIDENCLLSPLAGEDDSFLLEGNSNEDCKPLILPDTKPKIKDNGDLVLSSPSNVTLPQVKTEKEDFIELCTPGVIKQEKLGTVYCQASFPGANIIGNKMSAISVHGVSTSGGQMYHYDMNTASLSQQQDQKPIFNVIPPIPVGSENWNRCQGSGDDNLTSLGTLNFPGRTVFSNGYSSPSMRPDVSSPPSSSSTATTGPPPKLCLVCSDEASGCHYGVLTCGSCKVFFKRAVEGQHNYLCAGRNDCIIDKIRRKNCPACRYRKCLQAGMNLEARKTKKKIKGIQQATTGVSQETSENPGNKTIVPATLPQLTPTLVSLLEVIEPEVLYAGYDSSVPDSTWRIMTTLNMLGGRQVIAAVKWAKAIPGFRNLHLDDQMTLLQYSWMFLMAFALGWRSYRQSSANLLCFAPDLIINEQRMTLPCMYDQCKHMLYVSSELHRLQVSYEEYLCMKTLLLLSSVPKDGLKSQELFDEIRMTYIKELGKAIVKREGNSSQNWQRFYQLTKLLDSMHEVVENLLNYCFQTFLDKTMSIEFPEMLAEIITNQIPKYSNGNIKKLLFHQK

For assay [15] the target is unchanged. Kind of assay: qHTS assay to identify small molecule antagonists of the glucocorticoid receptor (GR) signaling pathway (AID 720692; active = well fitted inhibition curve with a large enough effect in the signal ratio in the repeat runs, not every such curve was filed as active; the % refers to the signal ratio). An outline of the steps: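 Quantitative HTS in antagonist format: HeLa cells expressing endogenous GR and a stably integrated GRE-bla reporter, stimulated with 5 nM dexamethasone (final) alongside test compounds for 18 h.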
The nature of assay [16]: qHTS assay for small molecule disruptors of the mitochondrial membrane potential (AID 720635). Note: potency is the fitted concentration of half-maximal effect. An outline of the steps:
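HepG2 cells exposed to compound 1 hr at 37C, then Mito-MPS dye 30 min. Ratio read of aggregate (540/590 nm) versus monomer (490/535 nm) fluorescence.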

The nature of assay [17]: qHTS assay to test for compound auto fluorescence at 590 nm (red) in HepG2 cells (AID 720674). The essentials:
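Fluorescence at 590 nm emission following 540 nm excitation was recorded from HepG2 wells one hour after compound transfer, with DMSO-only wells as vehicle and Rose Bengal sodium equivalency as the scale.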

Assay [18] can be described thus: qHTS assay to test for compound auto fluorescence at 590 nm (red) in HEK293 cells (AID 720679). The essentials: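 HEK293 cells (2,000/well, medium with 10% dialyzed FBS) attached for 4-5 hr at 37C, received 23 nL compound and were incubated overnight at 37C, 5% CO2. Red fluorescence was then read at 540/590nm Ex/Em, referenced to Rose Bengal sodium.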
Assay [19] is described as follows: qHTS assay to test for compound auto fluorescence at 535 nm (green) in HEK293 cell free culture (AID 720682). The essentials:
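Green-label autofluorescence (485 nm excitation, 535 nm emission) measured on compound added to cell-free culture medium (DMEM, 10% FBS). Output is expressed relative to fluorescein.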

Each structure is given as a SMILES string. A number with no mark means an inactive call. Records with an inconclusive call do not appear. Calls of active or inactive are those of the source. Unless noted, calls come from the whole dose curve; as a rule, active = well fitted curve in the direction sought with a large enough effect in the repeat runs; inconclusive = weak or mixed curves; inactive = no such curve, though single readings can be large; an effect the other way counts as inactive or inconclusive.

Results on 13 compounds are retold here after PubChem BioAssay (Tox21).

As to `CC(C)(C)c1cc(CCC(=O)OCC(COC(=O)CCc2cc(C(C)(C)C)c(O)c(C(C)(C)C)c2)(COC(=O)CCc2cc(C(C)(C)C)c(O)c(C(C)(C)C)c2)COC(=O)CCc2cc(C(C)(C)C)c(O)c(C(C)(C)C)c2)cc(C(C)(C)C)c1O`, the Potency result in [1], in [2], in assay [3], in [4], in assay [6] and in assay [8] was “inactive” each time. Besides, the Potency entry in assay [11], in [13], in assay [14] and in [15] was “inactive” throughout. Further, the compound was classed as inactive in assay [5], in assay [7], in [9], in assay [10] and in assay [12].

As for `CC(C)(C)c1cc(O)c(C(C)(C)C)cc1O`, the Potency result in assay [1], in [3], in assay [4], in assay [6], in assay [8] and in assay [11] was “inactive” each time. The Potency result in assay [13] and in assay [14] was “inactive” throughout. Also, the Potency in [16] is 6.11 µM (active). For the same compound, the compound was called inactive in [17], in [5], in [18], in [7], in assay [19] and in [9]. Besides, the call in assay [10] and in [12] was inactive.

For the compound `O=S1(=O)N=C(O)c2ccccc21`, the Potency entry in [3], in assay [4], in assay [16], in [6] and in assay [11] was “inactive” in each case. In addition, the outcome in assay [17], in assay [5], in [18], in assay [7], in assay [9] and in [10] was inactive. The call in [12] was inactive.

As for `Cn1c(NCCN(CCO)CCCc2ccc([N+](=O)[O-])cc2)cc(=O)n(C)c1=O`, the Potency result in assay [1], in [3], in assay [4], in assay [6], in [8] and in [11] was “inactive” in each case. The Potency entry in assay [13] and in assay [15] was “inactive” each time. Also, the outcome in assay [17], in [5], in assay [18], in assay [7], in assay [19] and in assay [9] was inactive. Besides, the outcome in [10] and in assay [12] was inactive.

Regarding `CCCCCCCCC(CO)CCCCCC` (centres undefined), the Potency result in [1], in assay [3], in assay [4], in assay [8], in assay [11] and in [13] was “inactive” throughout. Also, the Potency entry in assay [14] is “inactive”. For the same compound, the outcome in assay [17], in assay [5], in assay [18], in assay [19], in [9] and in assay [12] was inactive.

On to `O=S1(=O)c2cccc3cccc(c23)N1CCCN1CCN(c2ccc(F)cc2)CC1`, for which the Potency result in assay [1], in assay [2], in [3], in [4], in [8] and in assay [11] was “inactive” each time. Moreover, the Potency result in assay [13], in assay [14] and in assay [15] was “inactive” each time. Also, the call in assay [17], in assay [5], in [18], in [7], in assay [9] and in [10] was inactive. Moreover, the call in assay [12] was inactive.

With `CC(=O)c1c(C)c([N+](=O)[O-])c(C(C)(C)C)c([N+](=O)[O-])c1C`, the Potency entry in assay [1], in assay [2], in assay [3], in assay [6], in [11] and in [13] was “inactive” each time. The Potency entry in [14] and in [15] was “inactive” each time. Further, the Potency in [16] was 54.5 µM (active). For the same compound, the call in assay [17], in assay [5], in [18], in assay [19], in assay [9] and in [12] was inactive.

Take `S=C(S)NCCNC(=S)S`: the Potency result in assay [1], in [2], in assay [3], in assay [4], in [6] and in assay [8] was “inactive” each time. For the same compound, the Potency result in assay [11], in assay [13], in assay [14] and in assay [15] was “inactive” throughout. For the same compound, the compound was called inactive in assay [5], in [18], in assay [7], in [19], in assay [9] and in assay [10]. Besides, the call in assay [12] was inactive.

Take `CC1(C)CCC(C)(C)c2cc(NC(=O)c3ccc(C(=O)O)cc3)ccc21`: the Potency entry in assay [1], in assay [4], in assay [6], in [8], in [11] and in assay [13] was “inactive” each time. In addition, in assay [14], the Potency entry is “inactive”. Further, the Potency in [16] is 24.8 µM (active). In addition, the outcome in assay [5], in assay [7], in assay [19], in [9], in [10] and in assay [12] was inactive.

As for `COc1ccc([C@@H]2Sc3ccccc3N(CCN(C)C)C(=O)[C@@H]2OC(C)=O)cc1`, the Potency entry in assay [1], in assay [3], in assay [4], in assay [16], in assay [6] and in assay [8] was “inactive” throughout. Besides, the Potency result in [11] and in [14] was “inactive” throughout. Moreover, the result in [17], in assay [5], in assay [18], in assay [7], in assay [19] and in assay [9] was inactive. In addition, the compound was called inactive in assay [10] and in [12].

Consider `COCCCCCCCCOCCC[Si](C)(O[Si](C)(C)C)O[Si](C)(C)C`, for which the Potency entry in assay [1], in assay [2], in assay [6], in assay [8], in assay [11] and in assay [13] was “inactive” each time. Moreover, the Potency in [16] is 4.86 µM (active). Besides, the outcome in [5], in assay [18], in assay [7], in [19], in [9] and in [12] was inactive.

In the case of `CCc1nn(C2CCCCC2)c2cc(C3(C#N)CCC(C(=O)O)CC3)ccc12` (centres undefined), the Potency result in assay [1], in [2], in [4], in [6], in [8] and in assay [11] was “inactive” each time. The Potency result in assay [13] and in [14] was “inactive” each time. Besides, the Potency in assay [3] is 27.3 µM (active). The result in [5], in [18], in assay [7], in [19], in assay [9] and in assay [10] was inactive. Further, the compound was classed as inactive in assay [12].

Take `O=C1CCCCCO1`: the Potency result in [1], in [2], in [3], in assay [6], in assay [8] and in assay [11] was “inactive” throughout. Also, the Potency entry in assay [13] and in [14] was “inactive” throughout. Besides, the compound was called inactive in [17], in assay [5], in [7], in assay [19], in [9] and in [12].
